Source: PubChem BioAssay (National Center for Advancing Translational Sciences (NCATS))
Shiga toxin inh: Shiga toxin inhibition; inhibition, % at 38.7 µM; AID 2315; actives 9.2% (n = 290,000); Vero cells, Shiga toxin protein synthesis inhibition reporter; in the data active = inhibition mostly above about 28%, no sharp cut-off; inactive = mostly below about 43%; note: 0% is about no effect
Lassa entry inh: Lassa virus entry inhibition; actives 1.2% (n = 300,000); Potency, µM (top dose mostly 37.9 µM), without a hit: top-dose activity change, negative = inhibition, usual class: inhibitors; AID 540256; Lassa virus pseudotype entry inhibition, cell reporter; calls by dose curve; tested in HEK293 cells; note: potency is the fitted concentration of half-maximal effect; % is set by controls: 0 for no effect and ±100 for the full control effect; nearly all actives have a fitted effect of over 50% in size
AMA1-RON2 inh: disrupts binding of P. falciparum AMA1 to RON2. AID 720542. actives 0.2% (n = 360,000). Potency, µM (titrated, usually from 58.2 µM), without a hit: at the top dose activity change, negative = inhibition, hits mostly inhibitors. AlphaScreen AMA1-biotinylated RON2 peptide binding; active = well fitted inhibition curve with a large enough effect; inconclusive = small, poorly fitted or top-dose-only effect; inactive = no such curve, though single readings can be large or run the other way;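 note: potency is the fitted concentration of half-maximal effect; 0% = vehicle wells and -100% = peptide control; nearly all actives have a fitted effect of over 45% in size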
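AMA1 (3D7) with his tag at 25 nM final met compounds first, then biotinylated RON2 peptide at 25 nM; detection used donor plus acceptor beads, 10 µg/mL apiece, read by AlphaScreen after 30 min at room temperature.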
CHX counter: counter-screen hit for Shiga toxin inhibitors, cycloheximide; cell reporter, cycloheximide protein synthesis inhibition counterscreen; max response, %; actives 12% (n = 300,000); in the data active = max response mostly above about 13%, no sharp cut-off; inactive = mostly below about 14%; note: read at 38.3 µM for the half of the compounds with a filed dose; 0% is about no effect
MARV entry inh: inhibitors of Marburg virus binding or cell entry; Marburg virus pseudotyped entry inhibition, cell reporter; Potency, µM (titrated, usually from 37.8 µM), inactives show top-dose activity change, negative = inhibition, most hits filed as inhibitors; actives 1.8% (n = 300,000); AID 540276; calls by dose curve; tested in HEK293 cells; note: potency is the fitted concentration of half-maximal effect; % is set by controls: 0 for no effect and ±100 for the full control effect
* = called active by the depositor; [ ] = remark or other dose. Shown is part of a subset that was picked to be rich in hits.

Screening O=C(NNC(=O)c1cccc2ccccc12)c1ccc(Cl)cc1Cl returned Lassa entry inh 24.0%[46.1 µM], AMA1-RON2 inh 60.4% and MARV entry inh -7.1%[46.1 µM].
For COc1cccc(-n2c(SCC(=O)Nc3ccc4c(c3)OCO4)nc3c([nH]c4ccccc43)c2=O)c1 the results were Lassa entry inh -28.8%[46.1 µM].
COCCNC(=O)C(=O)Nc1cccc(Br)c1 was read as Shiga toxin inh 39.9, Lassa entry inh 17.8%, AMA1-RON2 inh 8.5%, CHX counter 22.9* and MARV entry inh 21.3%.
COc1ccc(Cl)cc1NC(=O)COC(=O)CCNS(=O)(=O)c1cccs1 was read as Lassa entry inh 16.1%, AMA1-RON2 inh 0.7% and MARV entry inh inconclusive.
`COc1ccc2[nH]c3c(c2c1)CCN1C(=O)N([C@@H](C)C(=O)NC2CCN(Cc4ccccc4)CC2)C(=O)[C@]31C` gave Shiga toxin inh 6.9, AMA1-RON2 inh -18.4% and CHX counter -3.8.
Cc1nc(NC(C)c2ccccc2)sc1C(=O)Nc1ccccc1 (stereo not drawn) was read as Shiga toxin inh 11.5, Lassa entry inh inconclusive, AMA1-RON2 inh -5.4%, CHX counter 5.3 and MARV entry inh -32.6%.
For Oc1ccc(-c2nccc(-c3ccc(Cl)cc3Cl)n2)cc1 the results were Shiga toxin inh 22.0, Lassa entry inh 9.2%[46.1 µM], AMA1-RON2 inh 11.8%, CHX counter 9.1 and MARV entry inh -10.3%[46.1 µM].
`CCOC(=O)C1CCCN(Cc2ccc(OCc3ccccc3)cc2)C1` (stereo not drawn) gave Shiga toxin inh 98.7*, AMA1-RON2 inh 0.0% and CHX counter 44.1*.
`Cc1cccc(C(=O)NNC(=O)C23CC4CC(CC(C4)C2)C3)c1O` gave Shiga toxin inh 82.1, Lassa entry inh 2.1%, AMA1-RON2 inh 37.1%, CHX counter 14.0* and MARV entry inh -12.5%[46.1 µM].
Screening COc1ccc(NC(=O)c2cc(=O)c3ccc(C)c(C)c3o2)cc1Cl returned Lassa entry inh -0.6%[46.1 µM] and MARV entry inh 4.2%[46.1 µM].
CCc1ccc(C(=O)COC(=O)c2cccc(N3C(=O)c4c(C)nc5ccccc5c4C3=O)c2)cc1 was read as Shiga toxin inh 102.8*, Lassa entry inh inconclusive, AMA1-RON2 inh -18.5%, CHX counter 56.1* and MARV entry inh inconclusive.
COc1ccc(NC(=O)CN2CCN(CC(=O)Nc3ccc(F)cc3F)CC2)cc1 was read as Shiga toxin inh 30.3*, Lassa entry inh inconclusive, AMA1-RON2 inh 4.1%, CHX counter 24.4* and MARV entry inh 10.6%[46.1 µM].
For Cc1nc(-c2cccc(NC(=O)c3ccc(-n4nccc4C)cc3)c2)cs1 the results were Lassa entry inh inconclusive, AMA1-RON2 inh -19.0% and MARV entry inh -72.2%.
COc1ccc(C(=O)COC(=O)c2cccnc2SC)cc1 was read as Shiga toxin inh 48.1, Lassa entry inh 25.1%, AMA1-RON2 inh -6.5%, CHX counter 30.3* and MARV entry inh -18.2%[46.1 µM].
Screening Nc1ccccc1NC1=CC(=O)CC(c2ccccc2)C1 (stereo not drawn) returned Shiga toxin inh 44.7 and CHX counter 22.1*.
Screening Cc1ccc(C(=O)Cc2ccccc2)c(O)c1 returned Lassa entry inh 16.8%[46.1 µM], AMA1-RON2 inh 19.0% and MARV entry inh 29.3%[46.1 µM].
Cc1ccc(CC(=O)Nc2cccc([N+](=O)[O-])c2)cc1 was read as Shiga toxin inh 31.6, AMA1-RON2 inh -0.2% and CHX counter -1.9.
Screening CC(=O)Nc1ccc(-c2csc(NCc3ccco3)n2)cc1 returned Shiga toxin inh 44.1*, Lassa entry inh -15.5%, AMA1-RON2 inh -5.3%, CHX counter 48.1* and MARV entry inh inconclusive.
`Cc1ccc(S(=O)(=O)NCC(=O)N2CCOCCOCCOCC2)cc1` gave Shiga toxin inh -10.3, Lassa entry inh 2.0%, AMA1-RON2 inh -1.1%, CHX counter -3.9 and MARV entry inh 3.6%[46.1 µM].
For CCOc1ccccc1C1c2[nH]c3ccccc3c2C[C@H]2C(=O)N(C3CCN(Cc4ccccc4)CC3)CC(=O)N12 (stereo partly drawn) the results were Shiga toxin inh 20.7, Lassa entry inh inconclusive, AMA1-RON2 inh -28.6%, CHX counter 6.7 and MARV entry inh 20µM*.
For Cc1[nH]c2ccc(C(=O)NCc3ccccn3)cc2c1C the results were Shiga toxin inh 54.6*, AMA1-RON2 inh 53.2% and CHX counter 29.2*.
CCOC(=O)c1ccc(NC(=S)Nc2ccccn2)cc1 was read as Shiga toxin inh 39.8*, Lassa entry inh inconclusive, AMA1-RON2 inh 112.0%, CHX counter 26.5* and MARV entry inh inconclusive.
